# According to the antibiotic and cytotoxicity screens of Wong et al. (2023):
# In all, about 39,000 compounds went through this assay and about 3,300 (8.5%) were called active. This is one part of a sample in which actives are shown more often than they occur.
# System: HepG2
# Test: cytotoxicity call (relative viability < 0.9)
# Details: 10 µM
row,SMILES,cytotoxicity call
1,C[C@@H]1CN([C@@H](C)CO)C(=O)c2cc(NC(=O)c3ccncc3)ccc2O[C@@H]1CN(C)Cc1ccc(Oc2ccccc2)cc1,inactive
2,C[C@H](CO)N1C[C@H](C)[C@@H](CN(C)S(=O)(=O)c2ccc(Cl)cc2)OCCCC[C@H](C)Oc2ccc(NS(=O)(=O)c3ccc(Cl)cc3)cc2C1=O,inactive
3,C[C@@H]1CN([C@@H](C)CO)C(=O)c2cc(NC(=O)Nc3cccc4ccccc34)ccc2O[C@H]1CN(C)Cc1ccc(Oc2ccccc2)cc1,inactive
4,C[C@@H]1CCCCO[C@@H](CN(C)C(=O)Nc2ccc(F)cc2)[C@@H](C)CN([C@@H](C)CO)C(=O)c2cc(NC(=O)Nc3ccccc3)ccc2O1,inactive
5,C[C@H](CO)N1C[C@H](C)[C@@H](CN(C)Cc2ccc(C(=O)Nc3ccccc3N)cc2)Oc2ccc(NC(=O)CCC(F)(F)F)cc2CC1=O,inactive
6,COc1ccc(S(=O)(=O)Nc2ccc3c(c2)CC(=O)N([C@H](C)CO)C[C@H](C)[C@@H](CN(C)Cc2ccc(Oc4ccccc4)cc2)O3)cc1,inactive
7,COC(=O)[C@H](Cc1ccccc1)N1CC(/C=C/C2CC2)=C[C@@H]1[C@@H](O)CCn1cc(-c2ccc(C(=O)NO)cc2)nn1,inactive
8,C[C@@H]1CN([C@H](C)CO)C(=O)Cc2cc(NC(=O)CCN3CCOCC3)ccc2O[C@@H]1CN(C)Cc1ccncc1,inactive
9,CC(C)c1ccccc1OC[C@@H](O)CN,inactive
10,C[C@H]1CCCCO[C@@H](CN(C)Cc2ccc3c(c2)OCO3)[C@@H](C)CN([C@@H](C)CO)C(=O)c2cc(NS(=O)(=O)c3ccc(Cl)cc3)ccc2O1,inactive
11,NC[C@@](O)(CS(=O)(=O)O)c1ccc(Cl)cc1,inactive
12,Cc1noc(C)c1S(=O)(=O)Nc1ccc2c(c1)C(=O)N([C@H](C)CO)C[C@@H](C)[C@@H](CN(C)Cc1ccncc1)O2,inactive
13,CCOC(=O)C1CCN(C)CC1,inactive
14,C[C@@H]1CCCCO[C@@H](CN(C)Cc2ccc(C(F)(F)F)cc2)[C@H](C)CN([C@H](C)CO)C(=O)c2cc(NC(=O)CCC(F)(F)F)ccc2O1,inactive
15,C[C@H]1CN([C@@H](C)CO)C(=O)c2cc(NC(=O)CCN3CCOCC3)ccc2O[C@H]1CN(C)Cc1ccccc1,inactive
16,CC(O)(P(=O)(O)O)P(=O)(O)O,inactive
17,C[C@H]1CN([C@@H](C)CO)C(=O)c2cccc(NC(=O)c3nc4ccccc4s3)c2O[C@@H]1CN(C)S(C)(=O)=O,inactive
18,COC(=O)C1=C(C)NC(C)=C(C(=O)OCCN(C)Cc2ccccc2)C1c1cccc([N+](=O)[O-])c1.Cl (centres undefined),inactive
19,C[C@H]1CN([C@@H](C)CO)C(=O)c2cc(C#CCN(C)C)cnc2O[C@@H]1CN(C)C(=O)Nc1cc(F)ccc1F,inactive
20,Cc1ccc(OCc2ccc(Cl)cc2)c(C(C)(C)C)c1,inactive
21,COc1ccc(S(=O)(=O)Nc2ccc3c(c2)C(=O)N([C@H](C)CO)C[C@@H](C)[C@@H](CN(C)CC2CCCCC2)OCCCC[C@H](C)O3)cc1,inactive
22,COc1ccc(NC(=O)Nc2ccc3c(c2)C(=O)N([C@H](C)CO)C[C@H](C)[C@H](CN(C)C(=O)Nc2cccc4ccccc24)O3)cc1,inactive
23,C[C@@H]1CN([C@H](C)CO)C(=O)Cc2cc(NC(=O)Nc3ccc(F)cc3)ccc2O[C@@H]1CN(C)Cc1ccc(C(=O)Nc2ccccc2N)cc1,active
24,COc1ccc(C#Cc2cccc(-c3nc(C(=O)N4CCN(Cc5ccccc5)CC4)cc4c3[C@H](CCO)N(S(=O)C(C)(C)C)C4)c2)cc1OC (some centres undefined),inactive
25,COc1ccc(S(=O)(=O)Nc2ccc3c(c2)C(=O)N([C@@H](C)CO)C[C@H](C)[C@@H](CN(C)C(=O)Nc2ccc(F)cc2)OCCCC[C@@H](C)O3)cc1,active
26,O=c1[nH]c2ccccc2c2ccccc12,inactive
27,C[C@@H]1CN([C@H](C)CO)C(=O)c2cccc(NC(=O)c3cnccn3)c2O[C@H]1CN(C)Cc1ccncc1,inactive

row,SMILES,cytotoxicity call
1,COc1ccc(S(=O)(=O)N(C)C[C@@H]2OCCCC[C@H](C)Oc3ccc(NS(=O)(=O)c4cn(C)cn4)cc3C(=O)N([C@H](C)CO)C[C@@H]2C)cc1,inactive
2,OC[C@H]1O[C@@H](n2cnc3c(NC4CCCC4)ncnc32)[C@H](O)[C@@H]1O,inactive
3,C[C@H]1CN([C@@H](C)CO)C(=O)c2cc(NC(=O)Nc3ccc(C(F)(F)F)cc3)ccc2O[C@H]1CN(C)Cc1ccccc1,active
4,CCCNC(=O)C[C@@H]1CC[C@H]2[C@H](COc3ccc(NC(=O)c4ccc5c(c4)OCO5)cc3C(=O)N2C)O1,inactive
5,C[C@@H]1CN([C@@H](C)CO)C(=O)c2cccc(NC(=O)c3ccncc3)c2O[C@@H]1CN(C)Cc1ccncc1,inactive
6,CN1CCN(c2ccc(OC(F)(F)F)c(Nc3ncc4c(n3)-c3c(c(C(N)=O)nn3CCO)CC4)c2)CC1,active
7,C[C@H]1CCCCO[C@H](CN(C)Cc2ccc3c(c2)OCO3)[C@@H](C)CN([C@@H](C)CO)C(=O)c2cc(NS(=O)(=O)c3ccc(F)cc3)ccc2O1,inactive
8,C[C@@H]1CN([C@@H](C)CO)S(=O)(=O)c2ccc(C#C[C@@H](C)O)cc2O[C@@H]1CN(C)C(=O)Nc1ccccc1,inactive
9,C[C@H]1CN([C@@H](C)CO)C(=O)c2cc(NS(=O)(=O)c3cccs3)ccc2O[C@H]1CN(C)Cc1ccncc1,inactive
10,C[C@@H]1CN([C@H](C)CO)C(=O)c2cccc(NC(=O)Nc3ccc4c(c3)OCO4)c2O[C@H]1CN(C)Cc1ccc(Oc2ccccc2)cc1,active
11,C[C@@H]1CCCCO[C@H](CN(C)Cc2ccccc2)[C@@H](C)CN([C@@H](C)CO)C(=O)c2cc(NC(=O)Nc3ccc(F)cc3)ccc2O1,inactive
12,C[C@H]1CCCCO[C@H](CN(C)C)[C@@H](C)CN([C@@H](C)CO)C(=O)c2cc(NC(=O)Nc3ccc(C(F)(F)F)cc3)ccc2O1,inactive
13,C[C@@H]1CN([C@H](C)CO)C(=O)c2cc(NC(=O)Cc3ccccc3)ccc2O[C@@H]1CN(C)C(=O)Nc1cccc2ccccc12,inactive
14,C[C@H]1CCCCO[C@@H](CN(C)Cc2ccc(C(F)(F)F)cc2)[C@@H](C)CN([C@@H](C)CO)C(=O)c2cc(NS(C)(=O)=O)ccc2O1,inactive
15,CN1C(=O)c2cc(NC(=O)c3ccc(F)c(F)c3)ccc2OC[C@H]2O[C@H](CC(=O)N3CCOCC3)CC[C@H]21,inactive
16,CCS(=O)(=O)N1C[C@]2(CN(C2)S(=O)(=O)c2cn(cn2)C)c2c(n(c3cc(ccc23)OC)C)[C@@H]1CO,inactive
17,C[C@@H]1CCCCO[C@@H](CN(C)C(=O)Nc2ccc3c(c2)OCO3)[C@H](C)CN([C@@H](C)CO)C(=O)c2cc(NC(=O)CCC(F)(F)F)ccc2O1,inactive
18,NC[C@H]1CCN(c2ccc(Oc3ccccc3)cc2)C1,active
19,S=C1NCN(C2CCCC2)CN1,inactive
20,O=C(Nc1cc(Cl)ccc1Cl)c1cc(Br)ccc1NS(=O)(=O)c1ccc(Cl)c([N+](=O)[O-])c1,active
21,COc1ccc([Si](C)(C)[C@H]2[C@H](CCn3cc(CCO)nn3)O[C@@]3(C(=O)N(Cc4cccc(N5C(=O)c6cccc7cccc5c67)c4)c4ccccc43)[C@@H]2C)cc1,inactive
22,NC(=O)c1cn([C@@H]2O[C@H](CO)[C@@H](O)[C@H]2O)c2ncnc(N)c2c1=O,inactive
23,Cc1noc(C)c1S(=O)(=O)Nc1ccc2c(c1)C(=O)N([C@@H](C)CO)C[C@@H](C)[C@@H](CN(C)C(=O)Nc1ccc(F)cc1)OCCCC[C@@H](C)O2,inactive
24,C[C@H]1CN([C@@H](C)CO)C(=O)c2cc(NC(=O)Nc3cccc4ccccc34)ccc2O[C@@H]1CN(C)Cc1ccc(-c2ccccc2)cc1,active
25,C[C@@H]1CN([C@@H](C)CO)C(=O)c2cc(NS(=O)(=O)c3ccc(F)cc3)ccc2O[C@@H](C)CCCCO[C@@H]1CN(C)Cc1ccc(C(F)(F)F)cc1,inactive
26,O=C(C[C@@H]1C[C@@H]2c3cc(NC(=O)NC4CCCC4)ccc3O[C@@H]2[C@@H](CO)O1)NCc1ccc2c(c1)OCO2,inactive
